Sampled rows, rich in hits. Any-hit rate of the full collection: about 6.8%.
T cruzi growth-1: T. cruzi proliferation inhibition | T. cruzi beta-gal in NIH3T3, GalScreen luminescence, 90 h | inhibition, % at 8.34 µM | 77,000 compounds, 5.9% hits | AID 624255;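 active means mean inhibition above about 93%, with at least 55% of replicates each passing it, limit read from the data, passing the limit was not always enough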
C diff growth: C. difficile growth inhibition; Clostridium difficile clinical isolate growth, OD600, 24 h; active compounds read low; growth activity, negative = inhibition, % at 16 µg/mL (by protocol); 86,000 compounds, 0.25% hits; AID 1259249;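 active means mean growth activity at or below -80% and every replicate also at or below -80%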;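 further: 0% = DMSO wells and -100% = levofloxacin 16 µg/mL wells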
Pf Dd2 growth: blocks growth of Plasmodium falciparum Dd2 parasites. activity change, % at 10 µM. 94,000 compounds, 2.3% hits. P. falciparum Dd2 growth, SYBR Green, 72 h; active compounds read low. AID 1159554; in the data active means activity change below about -80%
T cruzi growth-2: Trypanosoma cruzi proliferation inhibition. shares compounds with T cruzi growth-1. T. cruzi beta-gal in NIH3T3, GalScreen luminescence, 90 h. inhibition, % at 8.35 µM. 5,600 compounds, 72% hits. AID 651739;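 active means mean replicate inhibition above about 95% and at least 55% of replicates individually reaching it, limit read from the data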
T cruzi growth-3: Trypanosoma cruzi proliferation inhibition; shares compounds with T cruzi growth-1; T. cruzi beta-gal in NIH3T3, GalScreen luminescence, 90 h; inhibition, % at 2.09 µM; 5,600 compounds, 21% hits;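 active means mean inhibition above about 95%, with at least 55% of replicates also reaching it, limit read from the data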;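 further: plate controls were neutral control median for no effect and positive control median for full effect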
3T3 cytotox: cytotoxicity in mouse NIH/3T3 fibroblasts; 5,600 compounds, 14% hits; AID 651742; NIH/3T3 viability, CellTiter-Glo ATP luminescence, 90 h; shares compounds with T cruzi growth-1; cytotoxicity (signal decrease), % at 8.35 µM;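 active means mean signal decrease across replicates above about 35% based on untreated-well scatter, with enough replicates individually passing, limit read from the data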;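 further: 0% = median of neutral control wells and 100% = median of positive control wells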
3T3 cytotox 2: kills mouse NIH/3T3 fibroblasts; NIH/3T3 viability, CellTiter-Glo ATP luminescence, 90 h; 5,600 compounds, 56% hits; shares compounds with T cruzi growth-1; inhibition, % at 24.9 µM;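 active means mean loss of cell viability signal at or above a set limit, and enough replicates individually reaching it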;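 further: 0% = median of neutral control wells and 100% = median of positive control wells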
Starred values were filed as active, the others as inactive.

Results for C[C@@H]1CN([C@@H](C)CO)C(=O)c2cc(/C=C/c3ccccc3)cnc2O[C@@H]1CN(C)Cc1ccc2c(c1)OCO2 ?
T cruzi growth-1: 104.1*; C diff growth: 32.3; Pf Dd2 growth: -78.1; T cruzi growth-2: 103.3*; T cruzi growth-3: 71.8; 3T3 cytotox: 17.9; 3T3 cytotox 2: 104.5*

Results for N#C[C@H]1[C@@H](c2ccc(C#CCC3CCCC3)cc2)[C@@H](CO)N1C(=O)c1ccccn1 ?
T cruzi growth-1: 97.2*; C diff growth: -4.5; Pf Dd2 growth: inconclusive; T cruzi growth-2: 101.5*; T cruzi growth-3: 111.6*; 3T3 cytotox: -24.9; 3T3 cytotox 2: 93.4*

Results for O=C(NCCN1CCCCC1)[C@H]1N[C@H]2c3ccc(-c4ccncc4)c(=O)n3C[C@H]2[C@@H]1CO ?
T cruzi growth-1: 101.8*; C diff growth: -3.4; Pf Dd2 growth: -1.1; T cruzi growth-2: -43.0; T cruzi growth-3: -1.2; 3T3 cytotox: -5.2; 3T3 cytotox 2: -21.4

What do the screens show for `CCS(=O)(=O)N1[C@H](CO)[C@H](c2ccc(C#Cc3ccccc3F)cc2)[C@@H]1C#N`?
T cruzi growth-1: 87.4; C diff growth: 11.4; Pf Dd2 growth: -79.3

What do the screens show for `CC(C)C#Cc1ccc2c(c1)O[C@@H](CN(C)C(=O)C1CC1)[C@@H](C)CN([C@H](C)CO)S2(=O)=O`?
C diff growth: -1.2; Pf Dd2 growth: -12.5

How did Cc1noc(C)c1S(=O)(=O)Nc1ccc2c(c1)C(=O)N([C@H](C)CO)C[C@@H](C)[C@H](CN(C)Cc1ccc3c(c1)OCO3)OCCCC[C@H](C)O2 do in these assays?
T cruzi growth-1: 60.4; C diff growth: 2.0; Pf Dd2 growth: -41.2

How did COCC(=O)N(C)C[C@@H]1Oc2cc(C#Cc3ccccc3)ccc2S(=O)(=O)N([C@@H](C)CO)C[C@H]1C do in these assays?
T cruzi growth-1: inconclusive; C diff growth: -17.0; Pf Dd2 growth: -74.6; T cruzi growth-2: 59.6; T cruzi growth-3: 33.5; 3T3 cytotox: -6.0; 3T3 cytotox 2: 21.5

What do the screens show for `Cc1ccc(-c2ccc3c(c2)O[C@@H](CN(C)C(=O)Nc2ccc(F)cc2)[C@@H](C)CN([C@@H](C)CO)S3(=O)=O)cc1`?
T cruzi growth-1: 120.7*; C diff growth: 51.5; Pf Dd2 growth: -44.4; T cruzi growth-2: 97.1*; T cruzi growth-3: 65.9; 3T3 cytotox: 53.1*; 3T3 cytotox 2: 80.9*

What do the screens show for `COc1ccc2c3c(n(C)c2c1)[C@H](CO)N(C(=O)c1cccc(F)c1)CC31CCN(CC2CC2)CC1`?
C diff growth: 4.3; Pf Dd2 growth: -29.0

What do the screens show for `C[C@@H]1CN([C@@H](C)CO)C(=O)c2cccc(NS(=O)(=O)c3ccc(F)cc3)c2O[C@@H]1CN(C)Cc1ccc2c(c1)OCO2`?
T cruzi growth-1: 38.9; C diff growth: 6.1; Pf Dd2 growth: -42.4

Results for C[C@H]1CCCCO[C@@H](CN(C)S(=O)(=O)c2cccs2)[C@@H](C)CN([C@@H](C)CO)C(=O)c2cc(NC(=O)Nc3ccc4c(c3)OCO4)ccc2O1 ?
T cruzi growth-1: 111.2*; C diff growth: -0.3; Pf Dd2 growth: -64.3; T cruzi growth-2: 110.7*; T cruzi growth-3: 47.6; 3T3 cytotox: 13.9; 3T3 cytotox 2: 10.5

Results for CCCNC(=O)N1C[C@H]2[C@@H](c3ccccc31)[C@H](CO)N2C(=O)C1CCOCC1 ?
T cruzi growth-1: 20.2; C diff growth: 3.4; Pf Dd2 growth: -7.2

What do the screens show for `C/C=C/c1cccc(-c2nc(C(=O)N(C)C)cc3c2[C@H](CCO)N([S@@](=O)C(C)(C)C)C3)c1`?
T cruzi growth-1: 68.5; Pf Dd2 growth: 11.7

Results for O=C(Nc1cccc(F)c1)N1CCCCN2[C@H](CO)[C@H](c3ccc(-c4ccncc4)cc3)[C@H]2C1 ?
T cruzi growth-1: 105.5*; C diff growth: -2.5; Pf Dd2 growth: -65.5; T cruzi growth-2: 112.4*; T cruzi growth-3: 53.7; 3T3 cytotox: 1.0; 3T3 cytotox 2: 53.1*

How did C[C@@H]1CCCCO[C@@H](CN(C)S(=O)(=O)c2ccc(F)cc2)[C@@H](C)CN([C@H](C)CO)C(=O)c2cc(NC(=O)Nc3ccc(F)cc3)ccc2O1 do in these assays?
T cruzi growth-1: -9.4; C diff growth: -1.6; Pf Dd2 growth: -46.3

Results for CCCN(C)C[C@H]1Oc2cc(-c3cccc(F)c3)ccc2S(=O)(=O)N([C@@H](C)CO)C[C@H]1C ?
Pf Dd2 growth: -7.6

How did C[C@H]1CCCCO[C@H](CN(C)CC2CCCCC2)[C@@H](C)CN([C@@H](C)CO)C(=O)c2cc(NC(=O)Nc3ccccc3)ccc2O1 do in these assays?
T cruzi growth-1: 82.5; C diff growth: 5.3; Pf Dd2 growth: -72.7

Results for COc1ccc(S(=O)(=O)N(C)C[C@@H]2OCCCC[C@H](C)Oc3ccc(NC(=O)Nc4cccc5ccccc45)cc3C(=O)N([C@H](C)CO)C[C@@H]2C)cc1 ?
T cruzi growth-1: 82.1; C diff growth: 1.4; Pf Dd2 growth: -56.5

What do the screens show for `COc1ccc(S(=O)(=O)Nc2ccc3c(c2)C(=O)N([C@@H](C)CO)C[C@H](C)[C@H](CN(C)S(=O)(=O)c2ccc(OC)cc2)OCCCC[C@H](C)O3)cc1`?
T cruzi growth-1: 100.9*; C diff growth: -2.6; Pf Dd2 growth: -65.4; T cruzi growth-2: 110.7*; T cruzi growth-3: 16.6; 3T3 cytotox: -0.4; 3T3 cytotox 2: -10.0

Results for Cn1cnc(CCNC(=O)C[C@H]2CC[C@H]3[C@@H](COC[C@@H](O)CN3C(=O)C3CCCC3)O2)c1 ?
T cruzi growth-1: -34.0; C diff growth: -2.8; Pf Dd2 growth: 42.5

What do the screens show for `C[C@H]1CN([C@@H](C)CO)C(=O)c2cc(NS(=O)(=O)c3ccc(F)cc3)ccc2O[C@@H]1CN(C)Cc1ccc(Cl)c(Cl)c1`?
T cruzi growth-1: inconclusive; C diff growth: 44.6; Pf Dd2 growth: -7.0; T cruzi growth-2: 101.5*; T cruzi growth-3: 73.3; 3T3 cytotox: 24.6; 3T3 cytotox 2: 98.2*

What do the screens show for `C[C@@H]1CN([C@H](C)CO)C(=O)c2cc(C#Cc3ccccc3)cnc2O[C@@H]1CN(C)C(=O)c1ccccn1`?
T cruzi growth-1: 52.9; C diff growth: -2.3; Pf Dd2 growth: -0.2

What do the screens show for `C[C@H](CO)N1C[C@H](C)[C@@H](CN(C)Cc2cccnc2)OCc2ccccc2-c2c(n(C)c3ccccc23)C1=O`?
T cruzi growth-1: inconclusive; C diff growth: -2.2; Pf Dd2 growth: -10.3; T cruzi growth-2: 75.3; T cruzi growth-3: 44.5; 3T3 cytotox: 16.1; 3T3 cytotox 2: 24.8

What do the screens show for `COc1ccc2c3c(n(C)c2c1)[C@H](CO)N(C(=O)Nc1ccc(F)cc1)CC31CCN(C(=O)c2cccnc2)CC1`?
C diff growth: -2.6; Pf Dd2 growth: -79.6

What do the screens show for `C[C@H](CO)N1C[C@H](C)[C@@H](CN(C)Cc2ccccc2)Oc2ccc(NC(=O)Cc3ccccc3)cc2CC1=O`?
T cruzi growth-1: 94.6; C diff growth: -2.8; Pf Dd2 growth: -38.4

What do the screens show for `Cc1ccc(-c2ccc([C@H]3[C@@H](CO)N4CCCCN(C(=O)Nc5ccccc5)C[C@@H]34)cc2)cc1`?
T cruzi growth-1: 118.1*; C diff growth: -1.9; Pf Dd2 growth: 28.6; T cruzi growth-2: 106.2*; T cruzi growth-3: 85.8; 3T3 cytotox: 9.9; 3T3 cytotox 2: 77.7*

Results for C[C@H]1CN([C@@H](C)CO)C(=O)Cc2cc(NC(=O)Nc3cccc4ccccc34)ccc2O[C@@H]1CN(C)S(=O)(=O)c1cccs1 ?
T cruzi growth-1: 22.2; C diff growth: -0.1; Pf Dd2 growth: 6.5
